Where “and” joins values, the source holds several entries; their conditions need not be identical. Identical values can stand only once. Records with an inconclusive call do not appear. Some compounds were tested as several samples or in several runs, with calls that do not always agree. Calls of active or inactive are those of the source. Calls follow the shape of the dose curve; as a rule, active = well fitted cell-killing curve with a large enough effect in the repeat runs; inconclusive = weak or mixed curves; inactive = flat fitted curve, though single readings scatter.
Experiment: qHTS RealTime-Glo MT Cell Viability Assay in HepG2 cells - 24 hour (AID 1224867); also: nearly all actives have a fitted effect of over 50% in size
Details: RealTime-Glo luminescence; series mostly up to 76.8 µM; activity change, negative = cytotoxicity: at the top concentration
Text: U.S. Tox21 Program National Center for Advancing Translational Sciences [NCATS] NIH Chemical Genomics Center [NCGC] U.S. Environmental Protection Agency [EPA] National Institutes of Environmental Health Sciences [NIEHS] National Toxicology Program [NTP] U.S. Food and Drug Administration [FDA] Tox21 Assay Overview: Measure of cell viability is critical in the cell-base assay. Analysis of cell viability is necessary for the characterization of cell responses to cytotoxic drugs and environmental stress. A RealTime-Glo MT Cell Viability Assay to monitor cell viability in real time of continues cell culture during 40 hours of compound treatment was used to screen Tox21 10K library compounds in HepG2 cells. The RealTime-Glo MT Cell Viability Assay is a nonlytic, homogeneous, bioluminescent method to measure cell viability in real time using a simple, plate-based method. The assay involves adding NanoLuc luciferase and a cell-permeant prosubstrate to cells in culture. Viable cells reduce the proprietary prosubstrate to generate a substrate for NanoLuc luciferase. This substrate diffuses from cells into the surrounding culture medium, where it is rapidly used by the NanoLuc Enzyme to produce a luminescent signal. The signal correlates with the number of viable cells, making the assay well suited for cytotoxicity studies.
Tox21 Assay Protocol Summary: The mixture of HepG2 cell suspension and reagents were dispensed at 600cells/6 ul/well in 1536-well tissue culture treated black solid bottom plates using a Multidrop dispenser. After the assay plates were incubated at a 37 C/5% CO2 incubator for 5 hours, 23 nL of compounds dissolved in DMSO, positive and negative controls was transferred to the assay plate by a pintool work station. The plates were incubated at 37 C for 40 hours. The luminescence intensity were measured at 0h, 8h, 16h, 24h, 32h and 40h time points using ViewLux plate reader during compound treatment.
% is scaled to controls: 0 for no effect and ±100 for the full control effect; potency is read from the fitted curve at half-maximal effect.

| SMILES | activity change, negative = cytotoxicity | Potency |
| --- | --- | --- |
| O=C(O)c1cc(Cl)cc(Cl)c1 | -0.133% (inactive) |  |
| c1cc(C(c2ccc(OCC3CO3)cc2)C(c2ccc(OCC3CO3)cc2)c2ccc(OCC3CO3)cc2)ccc1OCC1CO1 (stereo not given) |  | inactive |
| COC(c1ccccc1)(c1ccccc1)[C@H](Oc1nc(C)cc(C)n1)C(=O)O | 1.2% [at 35.3 µM] (inactive) |  |
| COc1cc(C(=S)N2CCOCC2)ccc1O | 1.89% [at 35.3 µM] (inactive) |  |
| CN(C)c1ccc2nc3ccc(=[N+](C)C)cc-3sc2c1 |  | 16.7 µM (active) and 12.3 µM (active) and 19 µM (active) |
| NC(=Nc1ccccc1)Nc1ccccc1 |  | inactive |
| c1ccc2cc3c(ccc4ccccc43)cc2c1 |  | inactive |
| C=CC(=O)OCCCCCCCC | 2.55% (inactive) |  |
| Cc1cccc(O)c1C |  | inactive |
| CC(C)(C)c1cc(C(C)(C)C)c(O)c(C(C)(C)C)c1 |  | inactive |
| CC(C)CCOC(=O)c1ccc(N(C)C)cc1 | -7.63% [at 35.3 µM] (inactive) |  |
| CC[C@@H](N)CO | -0.459% (inactive) |  |
| CN1C(=O)c2ccc([N+](=O)[O-])cc2C1=O | 0.0727% (inactive) |  |
| C1COC(NC(C2CC2)C2CC2)=N1 | -2.8% [at 35.3 µM] (inactive) |  |
| NC12CC3CC(CC(C3)C1)C2 | 1.92% [at 35.3 µM] (inactive) |  |
| CCN(CC)CCOc1ccc(/C(=C(\Cl)c2ccccc2)c2ccccc2)cc1 |  | 28.1 µM (active) and 23.9 µM (active) |
| O=C1Nc2ccccc2C1(c1ccc(O)cc1)c1ccc(O)cc1 |  | inactive |
| CC(COc1ccccc1)N(CCCl)Cc1ccccc1 (stereo not given) | -12.2% [at 35.3 µM] (inactive) |  |
| COc1ccc(Cc2cnc(N)nc2N)cc1OC | 0.797% [at 35.3 µM] (inactive) |  |
| CCN(CC)C(=S)SSC(=S)N(CC)CC |  | 436 nM (active) and 398 nM (active) and inactive |

| SMILES | activity change, negative = cytotoxicity | Potency |
| --- | --- | --- |
| O=C1OC2(c3ccc(O)cc3Oc3cc(O)ccc32)c2ccccc21 | -26.5% (inactive) |  |
| CCC(=O)/C=C/C1C(C)=CCCC1(C)C (stereo not given) |  | inactive |
| Nc1nc(=S)c2[nH]cnc2[nH]1 |  | inactive |
| Nc1ccc2cc3ccccc3cc2c1 |  | inactive |
| Cc1cc(Cc2cc(C)cc(C(C)(C)C)c2O)c(O)c(C(C)(C)C)c1 |  | 49.2 µM (active) and 43.6 µM (active) |
| CC(C)CCOCc1ccccc1 | 0.908% (inactive) |  |
| NCCCCCC(=O)O | -1.32% [at 35.3 µM] (inactive) |  |
| O=C(OCc1ccccc1)c1ccc(O)cc1 |  | inactive |
| Cc1ccnc2c1NC(=O)c1cccnc1N2C1CC1 |  | inactive |
| CCCCCCCCCCCCc1ccccc1O |  | inactive and 38.9 µM (active) |
| C=C(C)C1CC=C(C)C(OC(C)=O)C1 (stereo not given) |  | inactive |
| OCCOCCN1CCN(C(c2ccccc2)c2ccc(Cl)cc2)CC1 (stereo not given) |  | 48.3 µM (active) and inactive |
| c1ccc2c(c1)-c1cccc3c1c-2cc1ccccc13 |  | inactive |
| Nc1nc2ccccc2[nH]1 |  | inactive |
| c1ccc2n[nH]nc2c1 |  | inactive |
| Cc1cc(OCCOCC[N+](C)(C)Cc2ccccc2)ccc1C(C)(C)CC(C)(C)C |  | 15.4 µM (active) and 10.7 µM (active) |
| OCCN1CCNCC1 |  | inactive |
| CCCCOCCOC(=O)c1ccccc1C(=O)OCCOCCCC |  | inactive |
| CC(=O)N[C@@H](CS)C(=O)O |  | inactive |
| O=C(Nc1ccccc1SSc1ccccc1NC(=O)c1ccccc1)c1ccccc1 |  | inactive and 49 µM (active) |
